Compound activity as filed in PubChem.
Shown are actives, neighbours in structure and some others; about 4.9% of the full set was active somewhere.
Beta apoptosis: beta cell apoptosis inhibition; protection from apoptosis, % (test concentration not listed); hit rate 0.8% among 300,000; INS-1E cytokine-induced death, ATP luminescence, 48 h; percent of positive-control rescue, neutral wells zero;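 active = Every replicate reaches about 75%, or at least half do and their mean reaches it too, limit read from the data; inconclusive = At least half of replicates reach the limit but their mean does not; inactive = Under half of replicates reach the limit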;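 note: 0% = cytokine-treated negative control wells and 100% = positive control rescue; higher means more ATP so stronger rescue from cytokine killing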
Mdm2-MdmX inh: disrupts the human Mdm2-MdmX interaction. inhibition, % at 8 µM. O15151+Q00987. hit rate 3% among 330,000. SaOS-2 split-luciferase Mdm2/MdmX complementation, luminescence;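 active = inhibition of at least 50% at 8 µM in the primary screen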
Calb FLC: affects C. albicans growth with fluconazole | C. albicans CaCi-2 (fluconazole-resistant clinical isolate) + fluconazole, Alamar Blue growth, 48 h | growth inhibition, % (no concentration beside the values) | hit rate 0.57% among 300,000;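 active = growth inhibition above about 58% in most replicates, limit read from the data, passing the limit was not always enough; inconclusive = exactly half the replicates above a set limit; inactive = most replicates below a set limit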;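 note: all wells also contain fluconazole at 8 µg/ml as a sub-toxic cotreatment; 0% = median of DMSO wells and 100% = median of geldanamycin control wells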
PP1 counter: blocks human PP1-alpha phosphatase, a PP5 counter-screen; inhibition, % at 6.7 µM; purified PP1alpha, OMFP fluorescence; AID 2235; hit rate 0.9% among 320,000; P62136;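 active = inhibition above the mean inhibition of all tested compounds plus 3 SD, computed separately for each screening campaign, cut at about 15% in these data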
PP5 primary: blocks human protein phosphatase 5 activity | P53041 | purified PP5c, OMFP substrate fluorescence | inhibition, % at 6.7 µM | hit rate 0.18% among 320,000 | AID 1987;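 active = inhibition above the campaign's mean inhibition across all tested compounds plus 3 SD, cut at about 9.5% in these data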;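 note: 0% = DMSO only and 100% = 100 µM cantharidin control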
Target sequence (P53041 whole entry, looked up): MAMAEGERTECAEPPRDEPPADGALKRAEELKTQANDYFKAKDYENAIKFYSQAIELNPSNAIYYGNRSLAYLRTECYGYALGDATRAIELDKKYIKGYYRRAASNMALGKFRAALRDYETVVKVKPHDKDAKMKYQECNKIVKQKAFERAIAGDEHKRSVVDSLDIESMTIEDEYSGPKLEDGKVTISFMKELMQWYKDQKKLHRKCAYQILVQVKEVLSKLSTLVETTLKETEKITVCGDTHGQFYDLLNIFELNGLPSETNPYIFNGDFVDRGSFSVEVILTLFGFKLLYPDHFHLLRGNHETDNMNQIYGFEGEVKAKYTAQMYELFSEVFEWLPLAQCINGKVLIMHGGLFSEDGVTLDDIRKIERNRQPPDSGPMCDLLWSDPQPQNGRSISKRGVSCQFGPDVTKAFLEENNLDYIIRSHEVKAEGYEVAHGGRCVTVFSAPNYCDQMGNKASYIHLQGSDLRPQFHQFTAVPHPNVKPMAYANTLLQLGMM
CSC inhib: blocks cancer stem cells; cancer stem cell-like cells viability, luminescence; inhibition, % at 7.5 µM; hit rate 1.1% among 300,000; in the data active = inhibition above about 75%; inconclusive = no clear call, values can overlap the other calls; tested in HMLE shEcad cells
Mdm2-MdmX conf: confirmation of human Mdm2/MdmX interaction inhibitors; inhibition, % at 8 µM; Mdm2-MdmX binding, luminescent assay; hit rate 55% among 10,000; shares compounds with Mdm2-MdmX inh; in the data active = inhibition above about 40%
FLuc counter: full-length luciferase inhibition in Mdm2/MdmX counter-screen; inhibition, % at 8 µM; shares compounds with Mdm2-MdmX inh; SaOS-2 full-length luciferase counterscreen, luminescence; hit rate 77% among 6,200;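 active = mean inhibition at 8 µM reaching about 37%, which flags the compound as non-specific, limit read from the data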;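 note: p53-null SaOS-2 cells with luciferase driven by a doxycycline-inducible promoter; compound on cells about two nights before reading with doxycycline added after day one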
* = called active by the depositor; ? = inconclusive; nt = not tested or not shown.

SMILES | Beta apoptosis | Mdm2-MdmX inh | Calb FLC | PP1 counter | PP5 primary | CSC inhib | Mdm2-MdmX conf | FLuc counter
COc1ccc(OC)c(C2CC(c3ccccc3)=NN2C(=S)Nc2ccccc2)c1 (stereo not drawn) | 8.7 | 72.2* | 2.6 | -0.6 | 0.0 | 54.5 | 57.5* | 62.9*
COc1cc(/C=C(\C#N)C(=O)N2CCOCC2)ccc1OCc1ccccc1 | -1.8 | -32.0 | -6.5 | 3.0 | 2.0 | -2.0 | nt | nt
O=C(Cn1c2ccccc2c(=O)c2cc([N+](=O)[O-])ccc21)Nc1ccccc1Cl | 9.1 | 52.6* | -12.3 | 3.2 | -3.4 | nt | 15.8 | nt
COc1cc(OC)cc(-c2c(C#Cc3ccsc3)c3cc(Br)ccc3n2C)c1 | 12.6 | -9.8 | nt | -2.2 | 0.1 | 32.9 | nt | nt
CC(C)CCNc1nnnc2c1sc1nc(N3CCOCC3)c3c(c12)CC(C)(C)SC3 | 9.1 | 50.9* | 16.9 | -1.9 | -1.0 | 55.4 | 6.2 | nt
C=CC[C@]12CC=CC(=O)[C@@]1(O)O[C@H](c1ccc(OC)c(OC)c1)[C@H]2C | -6.4 | 50.3* | -2.3 | 1.7 | 2.4 | 38.8 | 29.6 | nt
CCc1nnc(NC(=O)C2CCN(c3ncnc4sc(C)c(C)c34)CC2)s1 | -11.1 | 52.9* | nt | -2.8 | -0.6 | -2.6 | 52.9* | 80.9*
COC(=O)C1=C(C(=O)OC)[C@@H]2N(C)c3ccccc3[C@@]23C[C@@H](C(=O)OC)N(C(=O)c2ccc(Br)cc2)C3=N1 | -17.3 | 68.1* | 15.1 | -4.3 | 3.9 | 13.3 | 17.1 | nt
O=C(c1ccccn1)N1N=C2/C(=C/c3ccccc3)CCCC2C1c1ccccc1 (stereo not drawn) | 2.9 | 10.6 | 7.4 | 4.2 | 4.5 | 12.4 | nt | nt
CC1(C)Cc2c(c(N3CCOCC3)nc3sc4c(NCCN5CCOCC5)nnnc4c23)CS1 | 5.7 | 21.1 | 34.8 | 1.5 | 6.3 | -8.3 | nt | nt
Cc1ccc(OCc2n[nH]c(=S)n2-c2ccc(Br)cc2)cc1 | -0.6 | 4.1 | -3.3 | 3.2 | 2.6 | -10.9 | nt | nt
COc1c2ccoc2nc2c(OC)c(OCC(OC(C)=O)C(C)(C)O)ccc12 (stereo not drawn) | -1.3 | 7.0 | 1.7 | -5.2 | 1.7 | -9.1 | nt | nt
CCS(=O)(=O)N1Cc2ccccc2CC1C(=O)Nc1cccc(S(=O)(=O)N(C)C)c1 (stereo not drawn) | -2.9 | 17.8 | 1.1 | -2.6 | 2.3 | -11.0 | nt | nt
COc1ccc2[nH]c3c(c2c1)CCN1C(=O)C(CC(=O)NCCC2=CCCCC2)C[C@H](C(=O)N2CCCCC2)[C@@]31CCc1ccccc1 (stereo partly drawn) | nt | 87.7* | nt | nt | nt | nt | -33.2 | nt
CC(C)C[C@H](NC(=O)c1nc[nH]c1C(=O)N1CCN(C(=O)OC(C)(C)C)CC1)C(=O)OC(C)(C)C | -6.4 | 90.9* | 1.3 | -0.6 | 3.0 | 51.1 | 80.6* | 52.6*
COc1cc(C(=O)Nc2cccc(-c3nc4ccccc4o3)c2C)cc(OC)c1OC | nt | nt | -11.7 | nt | nt | nt | nt | nt
COc1ccc(C2C(O)C(c3c[nH]c4ccccc34)=NN2C(=O)CCl)cc1 (stereo not drawn) | 128.8* | 98.2* | 3.0 | 3.6 | 1.7 | 109.1* | 97.1* | 1.4
O=C(NCCOc1ccccc1)C1CCC(=O)N(CCN2CCOCC2)C1 (stereo not drawn) | -5.4 | 9.8 | ? | 3.1 | 0.2 | -0.2 | nt | nt
CCN(CC)c1ccc(/C=N/NC(=O)c2ccc3nc[nH]c3c2)c(O)c1 | 115.8* | 73.3* | 109.3* | 4.1 | 1.4 | 106.5* | 83.2* | 53.2*
CSCC[C@H](NC(=O)c1ccc2c(c1)OCO2)c1nnc2ccccn12 | -0.9 | 21.2 | 4.5 | 0.3 | 0.8 | -2.8 | nt | nt
CCOc1cc(C(=O)NCCC(=O)N2CCC3(CC2)NCCc2[nH]cnc23)cc(OCC)c1OCC | 0.9 | 22.4 | -1.7 | -1.7 | 2.3 | -13.3 | nt | nt
Oc1cc(Nc2ccccc2)cc2cccnc12 | 36.2 | 66.8* | nt | nt | nt | nt | 30.6 | nt
Cc1nc(NC2=NCN(CCCN3CCOCC3)CN2)nc2c(C)cccc12 | 3.5 | 97.3* | nt | -1.6 | 1.0 | 5.2 | 96.4* | 25.4
O=C(COC(=O)c1cc(-c2cccs2)nc2ccccc12)NC1CCS(=O)(=O)C1 (stereo not drawn) | 2.4 | 19.7 | 29.3 | -1.8 | -0.5 | -5.6 | nt | nt
COc1ccccc1-c1nc2ccccc2c(=O)n1NC(=O)c1cccs1 | -9.9 | -39.9 | 10.3 | -6.9 | -3.3 | -6.0 | nt | nt
SMILES | Beta apoptosis | Mdm2-MdmX inh | Calb FLC | PP1 counter | PP5 primary | CSC inhib | Mdm2-MdmX conf | FLuc counter
COC(=O)c1ccccc1NC(=O)N1CCN(c2ccc(OC)cc2)CC1 | -5.0 | -17.8 | -0.9 | -0.6 | 2.1 | -5.5 | nt | nt
CCC(C)(C)c1nnc(NC(=O)CCC2CCCCC2)s1 | -5.5 | -17.2 | 1.5 | 1.3 | -0.2 | -5.7 | nt | nt
O=C(O)CCN1C(=O)/C(=C/c2cn(-c3ccccc3)nc2-c2cccs2)SC1=S | nt | 10.1 | nt | nt | nt | nt | nt | nt
Cc1cc(C)c2nc(-c3ccccn3)cc(C(=O)NCc3ccc(S(N)(=O)=O)cc3)c2c1 | 7.5 | 54.1* | 29.8 | 10.8 | 3.4 | 22.9 | -2.8 | nt
O=C(CSc1nnc2c3ccccc3c3ccccc3c2n1)Nc1ccccc1 | -1.2 | -4.9 | 21.3 | -1.6 | 4.0 | nt | nt | nt
CC(C)(C)NC(=O)Cn1nnc(-c2ccc(Cl)cc2)n1 | nt | 15.5 | -22.9 | -0.1 | 2.3 | -1.7 | nt | nt
O=C1CN(C(=O)c2ccc(Cl)c(S(=O)(=O)N3CCc4ccccc43)c2)c2ccccc2N1 | 10.7 | 85.5* | -1.8 | 3.4 | -0.5 | 35.7 | 78.0* | 64.1*
Cc1cc(NC(=O)CSc2nc3cc(Cl)ccc3c(=O)n2C(C)C)no1 | nt | 55.6* | nt | nt | nt | nt | 19.6 | nt
CCOc1ccc(N2C(=O)S/C(=C\c3cc(OC)c(OC)c(OC)c3)C2=O)cc1 | 10.5 | 53.1* | -12.3 | -1.8 | -0.7 | 4.1 | 13.5 | nt
CCOc1ccc(-c2nnn(CC(=O)NCc3ccc(OC)cc3)n2)cc1OCC | 4.6 | 61.9* | 7.0 | -1.1 | 0.5 | 0.5 | 15.8 | nt
Cc1cccc(CSc2ccc(S(=O)(=O)N3CCCC3)cn2)c1 | -2.7 | 26.4 | nt | 0.8 | 1.9 | nt | nt | nt
N=c1n(CCN2CCCC2)c2ccccc2n1CC(O)c1ccc(Cl)c(Cl)c1 (stereo not drawn) | 3.8 | 95.5* | -26.0 | -0.5 | 0.6 | 32.1 | 98.8* | 103.5*
CN1/C(=C\C=C2/C(=O)Oc3ccccc3C2=O)C(C)(C)c2ccccc21 | 2.2 | nt | 0.3 | -6.0 | -7.0 | -1.1 | nt | nt
O=C(c1cc(-c2ccccc2Cl)nc2ccc(Br)cc12)N1CCN(c2ccccn2)CC1 | 106.0* | 73.7* | -8.9 | 8.0 | -1.4 | 16.1 | 8.6 | nt
CC1Cc2nc(SCC(=O)Nc3ccc4c(c3)OCO4)n(-c3ccc(F)cc3)c(=O)c2S1 (stereo not drawn) | -2.9 | 32.2 | 6.3 | 2.4 | 3.4 | 6.0 | nt | nt
COC1(OC)C=CC(=O)C=C1NC(=O)c1ccccc1OC(C)=O | 36.3 | 82.1* | 11.8 | 8.2 | -6.1 | 64.6 | 66.5* | 35.6
CCN(CC)CCCNc1ccc(-c2nnc(-c3ccc(OCC(C)C)cc3)o2)cn1 | 13.6 | 100.4* | 3.7 | 1.6 | 2.6 | 103.1* | 87.7* | 23.9
